Data as given in PMC7862700, “An all-to-all approach to the identification of sequence-specific readers for epigenetic DNA modifications on cytosine”.

Experiments:
Test in all cases: DAPPL (digital affinity profiling via proximity ligation, sequencing); 10 mM Tris-HCl pH 7.5, 50 mM NaCl, 1 mM DTT, 4% glycerol, room temperature, 30 min; GST-TFs on glutathione beads, 16-mer random dsDNA library, 0.1% formaldehyde crosslink after washing; high values mean tight binding
[1] = biological target: T1, FEV (Homo sapiens, UniProt Q99581 1-238); details: protein: recombinant; tags: N-terminal GST; dsDNA, one strand shown
T1 sequence: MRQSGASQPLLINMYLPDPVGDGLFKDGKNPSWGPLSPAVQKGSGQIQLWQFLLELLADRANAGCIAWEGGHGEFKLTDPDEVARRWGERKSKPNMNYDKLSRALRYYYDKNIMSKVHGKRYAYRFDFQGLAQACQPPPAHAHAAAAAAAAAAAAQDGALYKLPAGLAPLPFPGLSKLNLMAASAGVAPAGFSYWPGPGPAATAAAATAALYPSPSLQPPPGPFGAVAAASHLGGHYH
In short: (§1)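 Yeast served to express human transcription factors as GST fusions, which were then captured on glutathione beads and labelled with DNA barcodes. Pooled with a tag-only sample, they were incubated with 200 nmole of a 16-mer random double-stranded DNA library for 30 min at room temperature in Tris/NaCl/DTT/glycerol buffer, washed, crosslinked with 0.1% formaldehyde, ligated by proximity, amplified by PCR and sequenced. Dividing each hexamer's read frequency for a factor by its frequency for the tag-only sample gives the binding signal.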

[2] = biological target: ETV5 (Homo sapiens, UniProt P41161 1-510); details: protein: recombinant; tags: N-terminal GST; dsDNA, one strand shown
Sequence of ETV5 (P41161 whole entry): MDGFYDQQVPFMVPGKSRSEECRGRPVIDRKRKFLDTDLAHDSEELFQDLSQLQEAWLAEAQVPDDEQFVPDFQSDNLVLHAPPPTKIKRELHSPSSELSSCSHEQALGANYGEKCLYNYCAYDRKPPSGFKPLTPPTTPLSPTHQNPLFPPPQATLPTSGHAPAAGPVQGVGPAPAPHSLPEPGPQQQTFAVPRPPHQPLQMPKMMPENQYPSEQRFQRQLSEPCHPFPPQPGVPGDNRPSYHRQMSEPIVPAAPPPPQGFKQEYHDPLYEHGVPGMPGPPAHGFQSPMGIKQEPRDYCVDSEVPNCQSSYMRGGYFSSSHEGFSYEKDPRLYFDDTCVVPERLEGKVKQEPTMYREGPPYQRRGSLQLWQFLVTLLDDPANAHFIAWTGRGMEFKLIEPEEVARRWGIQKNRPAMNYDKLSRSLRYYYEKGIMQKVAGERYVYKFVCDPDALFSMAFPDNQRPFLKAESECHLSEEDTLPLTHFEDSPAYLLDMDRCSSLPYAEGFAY
In short: as §1

[3] = biological target: HSF1 (Homo sapiens, UniProt Q00613 1-529); details: protein: recombinant; tags: N-terminal GST; chain copies: 3; dsDNA, one strand shown
Sequence of HSF1 (Q00613 whole entry): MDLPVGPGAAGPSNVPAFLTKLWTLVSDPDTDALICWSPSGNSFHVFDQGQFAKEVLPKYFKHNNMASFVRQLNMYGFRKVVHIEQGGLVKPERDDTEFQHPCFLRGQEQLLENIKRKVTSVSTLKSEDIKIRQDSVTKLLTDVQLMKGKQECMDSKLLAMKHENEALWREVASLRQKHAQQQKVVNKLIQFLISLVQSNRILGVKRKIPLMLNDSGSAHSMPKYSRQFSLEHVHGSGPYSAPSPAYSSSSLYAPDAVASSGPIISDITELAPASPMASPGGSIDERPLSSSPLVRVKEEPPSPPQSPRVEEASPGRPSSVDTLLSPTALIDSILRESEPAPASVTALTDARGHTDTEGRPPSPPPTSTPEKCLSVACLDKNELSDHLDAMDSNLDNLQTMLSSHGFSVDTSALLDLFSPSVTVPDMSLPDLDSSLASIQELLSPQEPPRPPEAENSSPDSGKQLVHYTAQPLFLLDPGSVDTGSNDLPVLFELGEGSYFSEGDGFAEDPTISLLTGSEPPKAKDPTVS
In short: as §1

[4] = biological target: T2, SPIC (Homo sapiens, UniProt Q8N5J4 1-248); details: protein: recombinant; tags: N-terminal GST; dsDNA, one strand shown
T2 sequence: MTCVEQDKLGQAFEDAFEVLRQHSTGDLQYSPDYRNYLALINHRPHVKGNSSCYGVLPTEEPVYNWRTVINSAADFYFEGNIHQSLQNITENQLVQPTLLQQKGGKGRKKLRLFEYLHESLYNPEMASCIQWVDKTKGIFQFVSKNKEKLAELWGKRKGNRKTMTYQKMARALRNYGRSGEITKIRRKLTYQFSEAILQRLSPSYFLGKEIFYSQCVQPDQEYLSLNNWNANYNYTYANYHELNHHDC
In short: as §1

[5] = biological target: ELF4 (Homo sapiens, UniProt Q99607 1-663); details: protein: recombinant; tags: N-terminal GST; dsDNA, one strand shown
Sequence of ELF4 (Q99607 whole entry): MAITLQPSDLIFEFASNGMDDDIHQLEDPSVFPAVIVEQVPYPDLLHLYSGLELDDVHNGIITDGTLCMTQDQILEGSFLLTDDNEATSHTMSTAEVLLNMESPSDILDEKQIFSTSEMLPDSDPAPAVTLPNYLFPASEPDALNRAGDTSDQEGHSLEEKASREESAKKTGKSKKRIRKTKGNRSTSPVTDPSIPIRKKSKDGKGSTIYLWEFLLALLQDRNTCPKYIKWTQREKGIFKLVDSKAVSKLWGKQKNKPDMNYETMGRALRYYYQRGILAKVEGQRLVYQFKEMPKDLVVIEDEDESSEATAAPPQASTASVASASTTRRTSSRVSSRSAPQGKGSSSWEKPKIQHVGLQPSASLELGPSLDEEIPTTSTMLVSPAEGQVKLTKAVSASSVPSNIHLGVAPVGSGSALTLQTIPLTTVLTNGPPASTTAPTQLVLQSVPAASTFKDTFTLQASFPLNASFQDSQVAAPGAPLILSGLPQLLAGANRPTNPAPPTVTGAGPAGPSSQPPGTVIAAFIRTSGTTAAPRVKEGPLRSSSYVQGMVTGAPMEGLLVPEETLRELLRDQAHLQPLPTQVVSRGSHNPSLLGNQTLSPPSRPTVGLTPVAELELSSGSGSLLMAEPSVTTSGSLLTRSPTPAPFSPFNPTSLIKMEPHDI
In short: as §1

[6] = biological target: T3, ELK4 (Homo sapiens, UniProt P28324-2 1-405); details: protein: recombinant; tags: N-terminal GST; dsDNA, one strand shown
T3 sequence: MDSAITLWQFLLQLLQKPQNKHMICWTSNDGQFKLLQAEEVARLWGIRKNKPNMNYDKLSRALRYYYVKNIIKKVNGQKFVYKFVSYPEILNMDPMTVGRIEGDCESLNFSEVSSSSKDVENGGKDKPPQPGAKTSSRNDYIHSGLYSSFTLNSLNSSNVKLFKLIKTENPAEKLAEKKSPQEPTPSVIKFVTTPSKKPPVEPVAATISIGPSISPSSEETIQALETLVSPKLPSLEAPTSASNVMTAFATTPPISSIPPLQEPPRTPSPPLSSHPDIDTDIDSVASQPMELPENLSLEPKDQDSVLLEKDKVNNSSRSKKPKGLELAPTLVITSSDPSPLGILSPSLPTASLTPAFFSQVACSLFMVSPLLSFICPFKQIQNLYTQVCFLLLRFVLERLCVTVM
In short: as §1

[7] = biological target: T4, ETV2 (Homo sapiens, UniProt O00321 1-342); details: protein: recombinant; tags: N-terminal GST; dsDNA, one strand shown
T4 sequence: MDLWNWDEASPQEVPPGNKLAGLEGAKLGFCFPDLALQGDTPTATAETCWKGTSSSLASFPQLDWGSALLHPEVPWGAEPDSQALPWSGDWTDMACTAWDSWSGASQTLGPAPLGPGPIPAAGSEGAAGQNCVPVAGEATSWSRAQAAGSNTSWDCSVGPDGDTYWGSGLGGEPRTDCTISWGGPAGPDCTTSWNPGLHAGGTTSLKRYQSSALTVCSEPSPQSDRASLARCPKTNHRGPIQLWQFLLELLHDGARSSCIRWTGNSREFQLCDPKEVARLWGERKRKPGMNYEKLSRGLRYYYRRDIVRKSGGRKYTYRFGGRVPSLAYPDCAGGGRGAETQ
In short: as §1

[8] = biological target: T5, ELF3 (Homo sapiens, UniProt P78545 1-371); details: protein: recombinant; tags: N-terminal GST; dsDNA, one strand shown
T5 sequence: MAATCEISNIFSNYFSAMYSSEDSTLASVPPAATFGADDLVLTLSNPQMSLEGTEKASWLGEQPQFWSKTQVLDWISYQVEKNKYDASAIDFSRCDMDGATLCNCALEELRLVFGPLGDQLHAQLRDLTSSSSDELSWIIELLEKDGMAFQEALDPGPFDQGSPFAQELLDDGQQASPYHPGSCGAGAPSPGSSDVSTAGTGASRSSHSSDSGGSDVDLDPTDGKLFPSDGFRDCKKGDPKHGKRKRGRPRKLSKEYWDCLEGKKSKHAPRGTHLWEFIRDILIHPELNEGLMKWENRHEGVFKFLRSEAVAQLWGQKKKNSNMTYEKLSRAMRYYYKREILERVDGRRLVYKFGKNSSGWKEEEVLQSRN
In short: as §1

[9] = biological target: CRX (Homo sapiens, UniProt O43186 1-299); details: protein: recombinant; tags: N-terminal GST; dsDNA, one strand shown
Sequence of CRX (O43186 whole entry): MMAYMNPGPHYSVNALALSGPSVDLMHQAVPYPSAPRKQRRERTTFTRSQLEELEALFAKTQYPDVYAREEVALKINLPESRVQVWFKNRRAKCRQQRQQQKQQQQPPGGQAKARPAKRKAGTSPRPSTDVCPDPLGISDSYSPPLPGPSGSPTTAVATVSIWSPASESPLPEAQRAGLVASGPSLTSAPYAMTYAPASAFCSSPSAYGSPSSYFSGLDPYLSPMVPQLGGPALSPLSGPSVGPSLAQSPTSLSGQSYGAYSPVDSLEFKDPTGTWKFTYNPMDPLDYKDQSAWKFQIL
In short: as §1

ACCTAT
binding signal [1]: 1.15 fold enrichment (6-mer frequency, TF over GST control) | binding signal [2]: 1.14 fold enrichment (6-mer frequency, TF over GST control) | binding signal [3]: 1.05 fold enrichment (6-mer frequency, TF over GST control) | binding signal [4]: 1.11 fold enrichment (6-mer frequency, TF over GST control) | binding signal [5]: 1.24 fold enrichment (6-mer frequency, TF over GST control) | binding signal [6]: 1.13 fold enrichment (6-mer frequency, TF over GST control) | binding signal [7]: 1.28 fold enrichment (6-mer frequency, TF over GST control) | binding signal [8]: 1.24 fold enrichment (6-mer frequency, TF over GST control) | binding signal [9]: 1.09 fold enrichment (6-mer frequency, TF over GST control)
